Where “and” joins values, the source holds several entries; their conditions need not be identical. Equal values may be shown once. The campaign covered roughly 290,000 compounds. About 3,100 (1.1%) were called active. Cut-off read from the data, not from the text of the source: active = inhibition above about 16% (passing the limit was not always enough); inactive = the rest. Shown is part of a subset that was picked to be rich in actives. A structure can be active in one record and inactive in another. Where a SMILES comes first, the peptide text is derived from it. [ ]: non-standard residue; d: D form. The star is where a group is joined. ξ: configuration not given here. Cbz = O=C(OCc1ccccc1)*; ξL = CC(C)CC(N)C(=O)O; ξP = O=C(O)C1CCCN1

In the assay the target is Neuropeptides B/W receptor type 1 (Homo sapiens) (UniProt P48145). The assay is described as follows: blockers of human neuropeptide B/W receptor 1 – cell-based, fluorescence, single concentration, primary screen (AID 1861).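 Note: cells stimulated with the agonist NPW; 0% = agonist with vehicle and 100% = vehicle without agonist.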 The settings on record: GPR7-expressing cells, fluorescence antagonist assay; at 4.4 µM; stronger effect = higher value.
Neuropeptides B/W receptor type 1 (Homo sapiens), sequence (P48145 whole entry, looked up): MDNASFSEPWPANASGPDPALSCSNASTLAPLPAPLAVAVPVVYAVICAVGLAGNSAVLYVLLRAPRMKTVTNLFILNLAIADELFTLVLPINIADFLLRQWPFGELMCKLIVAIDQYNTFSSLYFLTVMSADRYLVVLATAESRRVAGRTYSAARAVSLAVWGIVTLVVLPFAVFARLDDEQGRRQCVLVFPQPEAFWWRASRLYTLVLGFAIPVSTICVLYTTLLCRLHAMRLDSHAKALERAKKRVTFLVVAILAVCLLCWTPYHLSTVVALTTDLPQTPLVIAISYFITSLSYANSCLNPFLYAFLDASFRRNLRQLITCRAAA
As usually defined, the inhibition is the change of the read-out against control, counted positive when it falls. In the case of `COc1ccc(CN(C)C(=O)Cc2ccsc2)c(OC)c1OC`, the inhibition is 8.02% (inactive).

Take `COc1ccccc1N1CCN(c2ccc([N+](=O)[O-])nc2)CC1`: the inhibition is -2.36% (inactive).

As for `O=C1c2ccccc2S(=O)(=O)N1CC(O)Cn1c2ccccc2c2ccccc21` (stereo not drawn), the inhibition was 27.4% (inactive).

Regarding `COc1ccccc1Oc1ccc(S(=O)(=O)Nc2cccnc2)cc1`, the inhibition was 27.5% (active).

`CCOCCCN1C(=O)C2C(C(=O)Nc3ccc(OCC)cc3)C3C=CC2(O3)C1C(=O)NC1CCCCC1` (stereo not drawn): the inhibition is -12.8% (inactive).

As for `NC(=O)C1CCN(C(=O)/C(=C/c2ccco2)NC(=O)c2ccccc2)CC1`, the inhibition is -7.3% (inactive).

With `O=C1CSC(c2ccccc2)N1c1nc(-c2ccc(Cl)cc2Cl)cs1` (stereo not drawn), the inhibition is -0.11% (inactive).

Take `O=C(Nc1cccc(Br)c1)c1ccc2snnc2c1`: the inhibition is 6.67% (inactive).

`COc1cc(OC)c(-n2cc(-c3ccc(Cl)cc3)[nH]c2=O)cc1Cl`: the inhibition was 64.5% (active).

For the molecule `Cc1cc(Cl)ccc1OCCCC(=O)Nc1cccc(-n2cnnn2)c1`, the inhibition is 37.4% (active).

As for `N#CC1=C(SCc2ccc(C#N)cc2)N=C(N)C(c2nc(-c3ccccc3)cs2)C12CCCCC2` (stereo not drawn), the inhibition is 28.4% (active).

With `COc1cc(OC)c(NC(=O)C2CCCN2C(=O)OCc2ccccc2)cc1Cl` (stereo not drawn), the inhibition was 3.66% (inactive).

On to `O=C(COc1ccc([N+](=O)[O-])cc1)Nc1cccc(C(=O)Nc2ccccc2C(=O)O)c1`, for which the inhibition is -9.29% (inactive).

In the case of `COc1ccc(OC)c(NC(=O)CN(C)CCOc2ccc(Br)cc2)c1`, the inhibition is 17.7% (inactive).

Regarding `CCn1c(CC(=O)Nc2ccccc2)nnc1SCC(=O)N1CCOCC1`, the inhibition is -9.92% (inactive).

For the molecule `CCCC(=O)Nc1nc2ccc(NC(=O)c3c(F)c(F)c(OC)c(F)c3F)cc2s1`, the inhibition is 36.2% (active).

Regarding `Cc1cccc(-c2nc3ccc(C(=O)NCCN4CCN(C)CC4)cc3nc2-c2cccc(C)c2)c1`, the inhibition is 31.6% (active).

Consider `O=C(CN1CCC(NC(=O)Nc2ccccc2)CC1)Nc1cccc([N+](=O)[O-])c1`, for which the inhibition was -1.48% (inactive).

On to `O=C(CSc1ccc(-c2ccc(Br)cc2)nn1)NCC1CCCO1` (stereo not drawn), for which the inhibition was -0.63% (inactive).

On to `Nc1nnn(CC(=O)N/N=C/c2ccc(O)cc2)n1`, for which the inhibition was 5.08% (inactive).

For the molecule `N=C1C(c2nc3ccccc3s2)=C(O)CN1NC(=O)c1ccc([N+](=O)[O-])cc1`, the inhibition was 2.09% (inactive).

Regarding `COC(=O)c1ccc(NC(=O)c2ccccc2NS(=O)(=O)c2ccccc2)cc1`, the inhibition is 17.3% (inactive).

For the molecule `COc1ccccc1N1CCN(c2ncnc3sc(C)c(-c4ccccc4)c23)CC1`, the inhibition is 27% (active).

Take `Cc1ccccc1/C=C\c1nc(O)c([N+](=O)[O-])c(=O)[nH]1`: the inhibition is -0.51% (inactive).

`Cc1ccc(CNC(=O)C2CCN(S(=O)(=O)c3ccc4nc5c(c(C(=O)O)c4c3)CC(C)CC5)CC2)cc1` (stereo not drawn): the inhibition is 27.2% (active).

In the case of `CCCCOC(=O)Cn1c(=N)n(CCN(CC)CC)c2ccccc21`, the inhibition was 2.44% (inactive).

As to `CC(=O)c1ccc(NC(=S)NC(=O)CC(C)C)cc1`, the inhibition is -3.47% (inactive).

Consider `CC1CN(C(=O)CCC(=O)NC2CCN(Cc3ccccc3)CC2)c2ccccc2O1` (stereo not drawn), for which the inhibition was -0.83% (inactive).

For the molecule `Cc1ccc(C(=O)NC(=S)Nc2ccccc2C)cc1`, the inhibition was -4.66% (inactive).

Take `COc1ccc(C(=O)CSc2nnc(COc3ccccc3)n2Cc2ccco2)cc1`: the inhibition is 42.3% (active).

Consider `COc1ccc([N+](=O)[O-])cc1N(CC(O)Cn1nnc2ccccc21)S(=O)(=O)c1ccc(C)cc1` (stereo not drawn), for which the inhibition is -11.4% (inactive).

As for `CC1CC(=O)N(CC(=O)Nc2cccc(Cl)c2)c2ccccc2S1(=O)=O` (stereo not drawn), the inhibition is 0.41% (inactive).

Regarding `CN(Cc1ccccc1)C(=O)c1ccc(NC2=NC3CS(=O)(=O)CC3S2)cc1` (stereo not drawn), the inhibition is -12.5% (inactive).

For `CC(C)c1nnc(NC(=O)COC(=O)/C=C/c2ccc([N+](=O)[O-])cc2)s1`, the inhibition was -6.73% (inactive).

Consider `Cc1ccc(C(=O)OCC(=O)NC(=O)Cc2ccccc2)c(O)c1`, for which the inhibition is -16.1% (inactive).

`Cc1nn(C)c(Oc2ccccc2)c1[N+](=O)[O-]`: the inhibition was -4.53% (inactive).

As to `O=C1c2ccccc2C(=O)N1CCC(c1ccccc1)c1ccco1` (stereo not drawn), the inhibition was -19.2% (inactive).

For the molecule `Cc1ccc(-c2c[n+](CC(=O)Nc3ccccc3)c3n2CCC3)cc1`, the inhibition was -3.52% (inactive).

In the case of `Cc1cc(S(=O)(=O)c2cc3ccc(O)c(C)c3oc2=O)ccc1F`, the inhibition is -15% (inactive).

Take `C=CCSc1nnc(NC(=O)c2ccc(NC(C)=O)cc2)s1`: the inhibition is -10.1% (inactive).

For the molecule `Cc1ccccc1C(=O)OC1OC(=O)C(Cl)=C1Nc1ccccc1` (stereo not drawn), the inhibition was 0.02% (inactive).

Consider `O=C(COC(=O)c1ccc(F)cc1)NCCCc1ccccc1`, for which the inhibition is 12.2% (inactive).

In the case of `Cc1c(CN2CCC(n3nccc3NC(=O)CCc3ccccc3)CC2)cnn1C`, the inhibition was 0.34% (inactive).

On to `Cn1c(=O)[nH]c(=O)c2c1nc(N(CCO)Cc1ccccc1)n2Cc1ccccc1Cl`, for which the inhibition is 27.1% (active).

With `COc1ccc(-c2nc3c(s2)CCc2onc(-c4ccc(OC)cc4)c2-3)cc1`, the inhibition was -14.6% (inactive).

Regarding `CC(C)(C)CC(C)(C)NCC(O)COCCOc1ccc(Br)cc1` (stereo not drawn), the inhibition is 36.9% (active).

On to `CCCC(C)c1nnc(NC(=O)C2CC(=O)N(c3ccc(OCC)cc3)C2)s1` (stereo not drawn), for which the inhibition was 0.56% (inactive).

With `O=S(=O)(Nc1ccccn1)c1ccc(Oc2ccccc2)cc1`, the inhibition was -3.88% (inactive).

`CCc1ccc(OCC2c3cc(OC)c(OC)cc3CCN2C(C)=O)cc1` (stereo not drawn): the inhibition is 45.6% (active).

As for `Cc1ccc(NC(=O)C2CC(c3ccc(F)cc3)=NO2)cc1` (stereo not drawn), the inhibition was -5.41% (inactive).

In the case of `Cc1ccc(OCC(=O)NC(C)c2ccccc2)c([N+](=O)[O-])n1` (stereo not drawn), the inhibition was -17% (inactive).

As to `Cc1ccc2nc(C)c3c(c2c1)N(c1ccccc1)CC3`, the inhibition is 36.7% (active).

As for `Cc1ccc(CNCc2ccc3c(c2)OCO3)c(C)c1`, the inhibition is -3.64% (inactive).

With `CC1(C)CC(N2CCN(C(c3ccccc3)c3ccccc3)CC2)=CC(=[N+]2CCCCC2)C1`, the inhibition was 66% (active).

As for `Cc1cc(NC(=O)CSc2nnc(Nc3ccccc3F)s2)no1`, the inhibition is -3.75% (inactive).

With `Clc1cccc(Cl)c1OCCOCCNCc1ccccc1`, the inhibition was -2.47% (inactive).

Turning to `O=C1CCC([N+](=O)[O-])C(c2ccccc2Br)N1` (stereo not drawn), the inhibition is -13.4% (inactive).

As to `CCN1CCN(c2ccc(S(=O)(=O)N3CCCCC3)cc2NC(=O)Cc2c(Cl)cccc2Cl)CC1`, the inhibition is 1.74% (inactive).

As to `O=C(COc1ccc(S(=O)(=O)N2CCOCC2)cc1Cl)N1CCOCC1`, the inhibition was -13.2% (inactive).

Regarding `CS(=O)(=O)Nc1cccc(C2=NN(S(=O)(=O)c3ccccc3)C(c3cccs3)C2)c1` (stereo not drawn), the inhibition is 30% (active).

Take `O=C(Nc1nc(-c2ccc3c(c2)OCO3)cs1)c1ccncc1`: the inhibition is 31.8% (active).

As for `CCS(=O)(=O)Nc1ccc(C2=NN(S(=O)(=O)c3ccc(F)cc3)C(c3ccco3)C2)cc1` (stereo not drawn), the inhibition was 1.02% (inactive).

Take `CCNc1c(NS(=O)(=O)c2ccc(C3CCCCC3)cc2)c(=O)oc2ccccc12`: the inhibition is 12.2% (inactive).

Regarding `CC(C)CC(NC(=O)C1CCCN1C(=O)[C@@H](C)NC(=O)OCc1ccccc1)C(=O)NCC(N)=O` (stereo partly drawn) (Cbz-[dA][ξP][ξL]G-NH2), the inhibition is 2.31% (inactive).

In the case of `O=S1(=O)CCO[C@H]2Cc3ccccc3[C@H]2N1Cc1ccccc1`, the inhibition is -8.66% (inactive).

Consider `CC(=O)Nc1ccc(S(=O)(=O)NCC2CCC(C(=O)NCCc3ccccc3)CC2)cc1` (stereo not drawn), for which the inhibition was -13.4% (inactive).

Take `CC1CN(C(=O)c2cc(COc3c(F)cccc3F)on2)CCN1C` (stereo not drawn): the inhibition is 5.39% (inactive).

As to `CCn1c(C)cc(=O)cc1-c1ccc(Cl)cc1`, the inhibition was 12.6% (inactive).

Consider `CCOc1ccc(NC(=O)CC2NCCNC2=O)cc1` (stereo not drawn), for which the inhibition was -18.5% (inactive).

Consider `COc1cccc(CNS(=O)(=O)c2csc(C(N)=O)c2)c1`, for which the inhibition is -3.2% (inactive).

For `CCOC(=O)c1cnc2ccc(F)cc2c1Nc1ccc2c(c1)OCCO2`, the inhibition is -2.1% (inactive).

On to `CC(=O)NCCC(=O)Nc1nc(-c2ccc3c(c2)OCCO3)cs1`, for which the inhibition was 21.3% (inactive).

Turning to `CC(C)OC(=O)CN1C(=O)c2ccccc2C1=O`, the inhibition was 20.4% (active).

Turning to `O=C1CN(C(=O)c2ccccc2F)C(c2ccc(F)cc2)c2cc(F)ccc2N1` (stereo not drawn), the inhibition was -1.3% (inactive).

Take `CC(=O)NCCC(=O)Nc1cc(S(=O)(=O)N2CCCCC2)ccc1Oc1cccc(C)c1`: the inhibition is 9.48% (inactive).

Take `COc1ccccc1C(=O)N1C(CC(=O)Nc2ccccc2C)C(=O)NC2CCCCC21` (stereo not drawn): the inhibition is -5.63% (inactive).

As for `O=C1CCCN2N=C(SCC(=O)Nc3ccc(Br)cc3)SC2=N1`, the inhibition was 4.5% (inactive).

As to `O=C(c1ccccc1)N1CCN(C(=O)c2cc3nc(-c4ccccc4)cc(C(F)(F)F)n3n2)CC1`, the inhibition is -7.13% (inactive).

As to `CC1(C)CC(N(Cc2ccccc2)C(=O)Cc2ccccc2)CCO1` (stereo not drawn), the inhibition was -11.1% (inactive).

`COc1cc(NS(=O)(=O)c2ccc(NC(C)=O)cc2)cc(OC)c1`: the inhibition is -5.8% (inactive).

Take `Cc1ccc(C(=O)C[n+]2cc(-c3ccccc3)n3c2CCCCC3)cc1`: the inhibition is 16.2% (inactive) and 28.1% (active).

`COc1ccc(Nc2cc(Cl)ccc2C(=O)O)cn1`: the inhibition was -11.5% (inactive).

For `COc1ccc(C)cc1NC(=O)NCc1ccccn1`, the inhibition is -18.5% (inactive).

Consider `O=C(CCCN1CCc2[nH]c3ccc(F)cc3c2C1)c1ccc(F)cc1`, for which the inhibition is 33.9% (active).

Regarding `N=c1c2c(-c3ccccc3)c(-c3ccccc3)oc2ncn1Cc1ccco1`, the inhibition was -7.33% (inactive).

Consider `O=C1OC(OC(=O)c2ccccc2Br)C(N2CCOCC2)=C1Cl` (stereo not drawn), for which the inhibition was -8.99% (inactive).

With `O=C(NCCc1ccccn1)c1cccnc1Oc1ccc(Cl)cc1`, the inhibition was -10.8% (inactive).

Consider `C=CCn1c(CNS(=O)(=O)c2ccc(Br)cc2)nnc1SC`, for which the inhibition is -2.9% (inactive).

On to `Cc1ccc(NC(=S)NCCc2ccc(Cl)cc2)c(C)c1`, for which the inhibition is -19.2% (inactive).

Consider `CCOC(=O)C1CN(S(=O)(=O)c2ccc(F)cc2)C1`, for which the inhibition is -9.92% (inactive).

Regarding `Cc1ccc(S(=O)(=O)N(CC(O)CN2CCCCC2)c2cccc([N+](=O)[O-])c2)cc1` (stereo not drawn), the inhibition was -4.51% (inactive).

On to `COC(=O)CN1C(=O)C(C)(C)Oc2ccc(C(=O)Nc3cccc(OC)c3)cc21`, for which the inhibition is -8.64% (inactive).

Take `Cc1cccc(C2C3=C(CCCC3=O)N=C3c4ccccc4C(=O)C32)c1` (stereo not drawn): the inhibition was -14.3% (inactive).
